Sampled rows, rich in hits. Any-hit rate of the full collection: about 7.5%.
SMN2 splice up: SMN2 splice variant enhancement; HEK293 SMN2-luciferase splicing reporter, luminescence, 30-36 h; Potency, µM (top dose mostly 46.1 µM), without a hit: at the top dose activity change, positive = activation, actives largely listed as activators; hit rate 2.8% among 210,000; also: % of control where 0% means no effect; nearly all actives have a fitted effect of over 55% in size
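qHTS luciferase splicing reporter: luminescence rises when SMN2 exon 7 is included in transfected HEK293 cells. Compound exposure lasted 30-36 h at 37C, with 4.5 mM final sodium butyrate as control, followed by a ONE-Glo read.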
NPC1 prom act: NPC1 promoter activation | Huh7 NPC1 promoter luciferase reporter, 24 h | Potency, µM (titrated, usually from 9.22 µM), inactives show at the top dose activation, usual class: activators | hit rate 2.4% among 320,000 | AID 485313; also: % of control where 0% means no effect; nearly all actives have a fitted effect of over 60% in size
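Readout is luciferase luminescence, reflecting NPC1 promoter activation in stably transfected Huh7 cells after 24 h compound exposure at 37 °C in reduced-serum medium with 10% FBS.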
Rab9 promoter act: activators of Rab9 promoter; Potency, µM (highest dose often 9.22 µM), inactives show top-dose activation, negative = inhibition, usual class: activators; Huh7 Rab9 promoter-luciferase reporter, luminescence, 24 h; hit rate 2.8% among 320,000; also: % of control where 0% means no effect; nearly all actives have a fitted effect of over 60% in size
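Cells were plated at 1500 per well in reduced-serum medium with 10% FBS and left 2 h. Compound in DMSO was then added for 24 h at 37 °C. Reporter signal was read by luminescence after 10 min with luciferase detection reagent.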
FLuc modulator: inhibits or activates purified firefly luciferase, miR-21 counter-screen. P08659. purified FLuc, Km substrates, luminescence inhibition. Potency, µM (highest dose often 57.5 µM), inactives show top-dose activity change, negative = inhibition, actives largely listed as inhibitors. hit rate 6.9% among 360,000. AID 588342;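 also: plate controls were vehicle for no effect and reference inhibitor for full effect; nearly all actives have a fitted effect of over 55% in size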
Target sequence (P08659 whole entry, looked up): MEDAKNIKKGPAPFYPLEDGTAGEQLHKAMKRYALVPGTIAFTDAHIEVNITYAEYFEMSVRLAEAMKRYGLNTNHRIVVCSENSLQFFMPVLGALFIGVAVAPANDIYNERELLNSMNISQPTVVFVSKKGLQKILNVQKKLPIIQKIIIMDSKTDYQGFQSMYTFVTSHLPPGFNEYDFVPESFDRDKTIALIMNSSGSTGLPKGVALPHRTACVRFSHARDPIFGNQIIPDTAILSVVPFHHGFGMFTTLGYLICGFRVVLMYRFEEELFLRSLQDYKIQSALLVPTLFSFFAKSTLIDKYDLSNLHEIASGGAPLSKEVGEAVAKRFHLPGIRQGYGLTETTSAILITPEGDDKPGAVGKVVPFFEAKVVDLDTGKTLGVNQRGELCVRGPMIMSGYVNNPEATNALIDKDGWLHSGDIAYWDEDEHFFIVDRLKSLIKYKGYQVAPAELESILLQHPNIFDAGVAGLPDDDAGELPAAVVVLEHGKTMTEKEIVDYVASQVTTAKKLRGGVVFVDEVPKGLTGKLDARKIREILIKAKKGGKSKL
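Biochemical qHTS of compounds, final roughly 60 µM downward over six points, against 10 nM purified firefly luciferase using Km concentrations of substrates (10 uM D-luciferin, 10 uM ATP) in Tris acetate pH 7.5 buffer; luminescence output.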
ELG1 genotox: induces genotoxicity in HEK293T cells with luciferase-tagged ELG1 | HEK293T ELG1-luciferase reporter, luminescence, 16 h | Potency, µM (top dose mostly 46 µM), for the others: top-dose activity change, positive = activation, most hits filed as activators | hit rate 1.3% among 330,000; also: % of control where 0% means no effect; nearly all actives have a fitted effect of over 60% in size
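Genotoxicity was scored as increased ELG1-luciferase reporter signal, measured by ONE-Glo luminescence (30 min, room temperature). Compound or vehicle exposure of the HEK293T reporter cells lasted 16 hr at 37°C.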
Luc counter: counter-screen: inhibitors of Kinase-Glo firefly luciferase; hit rate 0.28% among 200,000; AID 1379; Kinase-Glo luciferase, ATP luminescence, 8 min; Q27757; Potency, µM (titrated, usually from 38.3 µM), for inactives: at the top dose activity change, negative = inhibition, actives largely listed as inhibitors; also: % is scaled to controls: 0 for no effect and ±100 for the full control effect; nearly all actives have a fitted effect of over 60% in size
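Luminescence was the read-out, taken after 8-minute incubation at ambient temperature. Luciferase turned over luciferin with 10 uM ATP in imidazole pH 7.2 buffer containing KCl, MgCl2, Tween 20 and BSA.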
Active calls of the source: *; ? = inconclusive; . = not tested or not shown; [ ] = another dose, or the depositor's remark. Calls follow the shape of the dose curve; as a rule, active = well fitted curve in the direction sought with a large enough effect; inconclusive = small, poorly fitted or top-dose-only effect, or another doubt; inactive = no such curve, though single readings can be large; an effect the other way counts as inactive or inconclusive. Potency is read from the fitted curve at half-maximal effect.

SMILES | SMN2 splice up | NPC1 prom act | Rab9 promoter act | FLuc modulator | ELG1 genotox | Luc counter
CC(C)c1nc2cc3ccccc3cc2[nH]1 | -22% | 13% | 19% | 19µM* | 3% | -2%
Cc1cc(C)n(Cc2ccc(NC(=O)c3nn(C)cc3[N+](=O)[O-])cc2)n1 | 6% | 0% | -3% | 0% | -1% | 0%
CCCCN1C(=O)c2ccc(C(=O)Nc3cccc(C)c3C)cc2C1=O | -6% | 1% | -4% | 0% | 11% | 4%
C/C(=N\OC(=O)c1ccc(F)cc1)c1ccc(F)c(F)c1 | . | 0% | ? | 1.7µM* | 0% | .
CCOC(=O)C(=CNc1ccc(C)cc1C)C(=O)OCC | 2% | -1% | -7% | 15µM* | -2% | 3%
CCCCNC(=O)N(C)c1nc2ccccc2s1 | . | ? | 1.8µM* | 13µM* | ? | -6%
COc1cccc(C(=O)Nc2ccccc2F)c1 | 11µM* | 21% | ? | ? | ? | -27%
CCc1sc(C(=O)Nc2nccs2)cc1C | . | 3.5µM* | 3.2µM* | 1.3µM* | ? | .
COc1ccc(-c2nc3ccccc3o2)cc1NC(=O)c1cccnc1 | -1% | . | . | 11µM* | . | .
O=C(CSc1n[nH]c(-c2ccncc2)n1)NC1CCS(=O)(=O)C1 (stereo not drawn) | 7% | 7% | -5% | -4% | -9% | -4%
COc1ccc2oc(=O)c(-c3nc(-c4cc(OC)c(OC)c(OC)c4)no3)cc2c1 | . | . | . | 1% | . | .
CCN1CCN(Cc2ccc(NC(=O)Nc3ccccc3)cc2)CC1 | -3% | 2.8µM* | 1.4µM* | 6µM* | 6.5µM* | 4%
O=Cc1ccc(OCc2nnc(-c3ccccc3Br)o2)cc1 | . | -2% | -1% | ? | 15% | .
CCOC(=O)c1ccc(NC(=O)Nc2ccn(C)n2)cc1 | 8% | ? | ? | ? | 18% | 2%
O=C(/C(=C(\[O-])c1ccccc1)[n+]1ccc2ccccc2c1)c1ccccc1 | 5% | 8% | 2% | 24µM* | 11% | -1%
O=C(NCCO)C(=O)NCC(c1ccc2c(c1)OCO2)N1CCOCC1 (stereo not drawn) | . | . | . | -2% | . | .
CCc1ccccc1NC(=O)CN(c1cc(C(F)(F)F)ccc1Cl)S(=O)(=O)c1ccccc1 | -3% | . | . | -6% | . | .
COC(=O)Nc1c(-c2ccccc2)nc2ccc(Cl)cn12 | . | -1% | 0% | -17% | 0% | .
CCOC(=O)COc1ccccc1C(=O)c1cnn(-c2ccccc2)c1 | . | ? | ? | 11µM* | ? | .
COc1ccc(CNC(=O)c2cccc(-n3cnc4cccnc43)c2C)cc1 | . | . | . | -8% | . | .
COc1ccccc1-n1cnc2cc(C(=O)NCc3ccco3)ccc21 | 16% | -1% | 1% | -17% | 16% | 2%
Cc1ccc(CNC(=O)c2cc3cc(C)ccc3n2C)cc1 | . | . | . | -5% | . | .
Nc1ncc(S(=O)(=O)NCc2ccc(Cl)cc2)cn1 | . | . | . | 2% | . | .
COc1ccc(NCc2c(O)ccc3ccccc23)cc1 | -10%[9.22 µM] | . | . | . | . | -5%[7.66 µM]
CC(=O)c1ccc(NC(=O)C(C)Nc2ccc(Cl)cc2)cc1 (stereo not drawn) | -1% | -3% | -4% | -1% | -1% | 1%
SMILES | SMN2 splice up | NPC1 prom act | Rab9 promoter act | FLuc modulator | ELG1 genotox | Luc counter
NS(=O)(=O)c1ccc(N/N=C/c2cn(-c3ccccc3)nc2-c2cccs2)c([N+](=O)[O-])c1 | -91% | -7% | -38% | -17% | -7% | -7%
Cc1ccc2oc(C(=O)NCCCN3CCOCC3)c(C)c2c1 | . | 3.2µM* | 4µM* | 13µM* | 18µM* | .
CCOC(=O)N1CCC(NC(=O)c2cc(-c3ccc(OC)cc3)nc3ccccc23)CC1 | . | -1% | 10% | 4.8µM* | -4% | .
c1csc(-c2csc(-c3cccs3)n2)c1 | 3% | 20% | ? | 12µM* | 21µM* | -2%
COc1ccc(C(=O)Oc2ccc3oc(=O)sc3c2)cc1 | 1% | -2% | 10% | 11µM* | ? | -3%
O=C(N/N=C/c1cccnc1)c1cc(-c2ccc(Br)cc2)nc2ccccc12 | . | -16% | 0% | 6.7µM* | -4% | .
Cc1ccc(C)c(NC(=O)CN2CCCN(Cc3cccc(Cl)c3)S2(=O)=O)c1 | . | . | . | -14% | . | .
CN(C)S(=O)(=O)Oc1cccc(C(=O)Nc2ccc(Cl)cc2)c1 | 4% | ? | ? | 3.4µM* | 5% | -4%
O=C(COc1cccc(NC(=O)c2cccc([N+](=O)[O-])c2)c1)c1ccc(F)cc1 | -70% | -2% | 0% | ? | -14% | 3%
CCOC(=O)c1sc2nc3c(cc2c1N)COC(C(C)C)C3 (stereo not drawn) | -84% | 0.79µM* | ? | 0.12µM* | 0.13µM* | -6%
CN1CCc2c(sc3c2C(=O)NC(c2ccco2)N3)C1 (stereo not drawn) | 9% | 8% | 6% | -11% | -8% | 0%
CCc1c(C)sc(NC(=O)c2cc(C(C)C)on2)c1C#N | 3% | 10% | -3% | ? | 6% | 2%
Cc1ccc(O)c(N=Nc2ccccc2)n1 | ? | 18µM* | 21µM* | . | . | 2.8µM*
COc1cc(/C=N/Nc2ccc(Cl)nn2)cc(OC)c1O | . | 0% | 7% | 13µM* | 4% | .
COc1cccc(CNC(=O)CCNS(=O)(=O)c2ccc3c(c2)CCCC(=O)N3)c1 | . | . | . | 6% | . | .
CCCCC/C=C\C/C=C\C/C=C\CCCCCCC(=O)NCCCC(=O)O | 12% | . | . | . | . | 5%
COc1ccc(/C=C/C(=O)O/N=C(\N)c2ccccc2)cc1OC | ? | ? | ? | 17µM* | ? | 0%
C=C1C2CC[C@@]3(C)C(c4ccoc4)OC(=O)C[C@@]13OC1CC(OC(C)=O)C(C)(C)C(CC(=O)OC)[C@@]12C (stereo partly drawn) | -66% | . | . | . | . | 0%
COc1ccccc1NC(=O)CSc1nnc(-c2ccoc2C)o1 | . | ? | ? | -15% | ? | .
CCOC(=O)c1cnn(-c2cc(C)nc3c(-c4ccccc4)c(C)nn23)c1N | 12% | 1% | 3% | -3% | -3% | 4%
O=C(NC1CCCC1)c1cc(-c2ccc(F)cc2)on1 | . | 1µM* | 1.8µM* | 4.8µM* | 4.6µM* | .
CCOC(=O)c1ccc(NC(=O)Cn2cnc3sc(C(=O)OCC)c(C)c3c2=O)cc1 | . | . | . | -2% | . | .
CN(C(=O)CSc1nc(C2CCCC2)nc2c1c(=O)n(C)c(=O)n2C)c1ccccc1 | . | . | . | -1% | . | .
COc1ccc(C(=O)Nc2ccc(C(=O)OCC(=O)c3ccccc3)cc2)cc1 | 0% | 11% | 11% | 0% | 1% | -3%
COC(=O)c1c(NC(=O)c2ccccc2C(=O)O)sc2c1CCCC2 | 12% | . | . | 12µM* | . | .
